This is a sample that favours compounds with a hit; in the whole collection about 1.2% have one here.
AGP1 TOR yeast – modulators of AGP1-GFP expression in yeast TOR pathway, primary screen, cell-based, multiplex flow cytometry, S. cerevisiae, MLPCN library; GFP response vs DMSO, % at 10 µM; 0.02% of 320,000 active; 3 h; GFP as percent of DMSO wells;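 active = GFP response relative to DMSO above a set limit, near screen average plus 3 SD, cut at about 150% in these data; inconclusive = fewer than 70 cells counted for the yeast strain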;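 also: median GFP channel fluorescence of the gated AGP1 strain per well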
CIT2 TOR yeast – modulators of CIT2-GFP expression in yeast, primary screen, S. cerevisiae, GFP fusion, multiplex flow cytometry, MLPCN library; S. cerevisiae CIT2-GFP strain, 3 h; 100 means same as DMSO wells; GFP response vs DMSO, % at 10 µM; 0.065% of 320,000 active;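 active = GFP response relative to DMSO above a set limit, near the screen mean plus 3 SD, cut at about 150% in these data; inconclusive = Fewer than 70 cells measured for a yeast strain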;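 also: ratio of well median GFP fluorescence to mean of DMSO wells on the plate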
DSG3 Ab inh – inhibitors of pemphigus antibody binding to DSG3, primary screen, biochemical, bead-based, flow cytometry, scFv-GFP; Desmoglein-3 (Homo sapiens), P32926; DSG3-coupled beads, scFv-anti-DSG3-GFP binding; hits give low values; binding (percent of control), % at 10 µM; 0.48% of 310,000 active; AID 588358, 2011;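 active = binding more than 3 SD below its plate's average and above zero; inconclusive = below that plate limit but binding exactly zero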;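 also: hits lower antibody fragment binding to DSG3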
RPL19A-GFP yeast – RPL19A-GFP expression modulators in yeast, primary screen, cell-based, S. cerevisiae, multiplex flow cytometry, MLPCN; S. cerevisiae RPL19A-GFP strain, 3 h; hits give low values; percent response vs DMSO, % at 10 µM; 0.3% of 330,000 active;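 active = percent response vs DMSO below 50%; inconclusive = fewer than 70 events counted for the yeast strain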;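 also: median channel GFP fluorescence of the barcoded RPL19A-GFP strain; lower means less RPL19A-GFP as with rapamycin TOR inhibition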
LAP4-GFP MLPCN – modulators of LAP4-GFP expression in yeast, primary screen, S. cerevisiae, multiplex flow cytometry, MLPCN library; 0.34% of 320,000 active; 3 h; median GFP as percent of DMSO wells; AID 2023, 2009; GFP response vs DMSO, % at 10 µM;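 active = GFP response vs DMSO above a set limit, about the screen mean plus 3 SD, cut at about 150% in these data; inconclusive = under 70 cell events counted for the yeast strain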
MEP2 TOR yeast – modulators of MEP2-GFP levels in yeast, primary screen, S. cerevisiae, multiplex flow cytometry, MLPCN library; S. cerevisiae MEP2-GFP strain, 3 h; 100% = DMSO control level; GFP response vs DMSO, % at 10 µM; 0.51% of 330,000 active;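 active = GFP response versus DMSO above a set limit, roughly screen mean plus 3 SD, cut at about 180% in these data; inconclusive = fewer than 70 cells counted for a yeast strain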;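 also: median GFP fluorescence of the barcode-gated MEP2-GFP cells per well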
Large screens that a line does not name were inactive; [ ] = remark or other dose.

Cc1cc(C)c2cccc(N)c2n1	none
Cc1ccc(S(=O)(=O)CCC(=O)N2CCN(c3ccc([N+](=O)[O-])cc3)CC2)cc1	none
N#CC(C#N)=C1C=C2C=C(N3CCCCC3)CCC2CC1 (configuration not stated)	AGP1 TOR yeast 190[may fluoresce green], CIT2 TOR yeast 631[may fluoresce green], LAP4-GFP MLPCN 712[may fluoresce green], MEP2 TOR yeast 896[may fluoresce green] (no result: DSG3 Ab inh)
O=C1OCCN1C(=O)[C@H]1[C@H](c2ccc(Cl)cc2)C(c2ccc(F)cc2)=NN1c1ccc(Br)cc1	none (no result: AGP1 TOR yeast, CIT2 TOR yeast, RPL19A-GFP yeast, LAP4-GFP MLPCN, MEP2 TOR yeast)
COc1ccccc1C1CCN(Cc2c(C)[nH]c3ccccc23)CC1	LAP4-GFP MLPCN 152, MEP2 TOR yeast 201
O=C(Nc1c2c(nn1-c1ccccc1)CS(=O)C2)c1ccco1 (configuration not stated)	LAP4-GFP MLPCN 168
COCCn1c(C)cc(O)c(C(=O)Nc2cccc(Cl)c2)c1=O	CIT2 TOR yeast inconclusive, MEP2 TOR yeast 191[may fluoresce violet]
CN(CCO)c1ccc(-c2n[nH]c(=O)c3ccccc23)cc1[N+](=O)[O-]	none
COC(=O)c1cc(NC(=O)c2c(Cl)nc3sccn23)cc(C(=O)OC)c1	MEP2 TOR yeast 188
O=c1c2cc(F)ccc2sn1-c1ccc(F)cc1	DSG3 Ab inh 49
Cc1nc(Nc2ccccc2O)c2oc3ccccc3c2n1	DSG3 Ab inh 80
COc1ccccc1C(C)NC(=O)Cc1ccc(S(=O)(=O)N2CCOCC2)s1 (configuration not stated)	none
Cc1ccc(-c2csc3nc(-c4ccncc4)[nH]c(=O)c23)cc1	none
CCn1c(=O)c2c(n3cnnc13)-c1ccccc1CC21CCCCC1	none
CCN(CC(=O)Nc1c(F)cccc1F)C(=O)c1ccc(S(=O)(=O)NCc2ccco2)cc1	none
Cc1cccc(Sc2nc(-c3ccccc3)ccc2C#N)c1	none (no result: DSG3 Ab inh)
CCN(C(=O)CSc1nnc(C)n1Cc1ccccc1)C1CCS(=O)(=O)C1 (configuration not stated)	none (no result: CIT2 TOR yeast)
Cc1cc(C)nc(NC(=O)c2cccc(Cl)c2)n1	AGP1 TOR yeast inconclusive, CIT2 TOR yeast inconclusive, RPL19A-GFP yeast 17[may fluoresce violet], MEP2 TOR yeast 725[may fluoresce violet]
O=C(COC(=O)c1ccc(Cl)cc1[N+](=O)[O-])NC(=O)c1ccccc1	DSG3 Ab inh 49.3
O=C(N/N=C/c1cccc(OC2CSC2)c1)c1ccccc1O	none (no result: DSG3 Ab inh)
Cc1cc(=O)oc2c3c(cc(OCC(=O)Nc4ccc(CCO)cc4)c12)OC(C)(C)CC3	AGP1 TOR yeast inconclusive, CIT2 TOR yeast inconclusive, RPL19A-GFP yeast 41[may fluoresce violet], MEP2 TOR yeast 209[may fluoresce violet]
O=C(C1=C(O)C(=O)N(CC2CCCO2)C1c1ccc(Cl)cc1)c1ccco1 (configuration not stated)	CIT2 TOR yeast inconclusive, MEP2 TOR yeast 276[may fluoresce violet]
Cc1ccc(C)c(SCC(=O)OCC(=O)c2ccco2)c1	none
Cc1ccc(SCc2c(C(=O)N/N=C/c3ccc(C)o3)nnn2-c2nonc2N)cc1	DSG3 Ab inh 86 (no result: AGP1 TOR yeast, CIT2 TOR yeast, RPL19A-GFP yeast, LAP4-GFP MLPCN, MEP2 TOR yeast)
O=C(Nc1ccc(-n2cccc2)cc1)C1CC1	DSG3 Ab inh 68
Nc1nnc(COc2ccccc2)s1	none
O=C(N/N=C/c1ccc(O)c(Br)c1)c1cc2c(ccc3ccccc32)o1	DSG3 Ab inh 78
CCN1CCN(C(=O)COCc2cc(-c3ccc4c(c3)OCO4)on2)CC1	none
Cn1nc(C(C)(C)C)c([N+](=O)[O-])c1C(=O)N1CCOCC1	AGP1 TOR yeast inconclusive, CIT2 TOR yeast inconclusive, RPL19A-GFP yeast 48[may fluoresce violet], MEP2 TOR yeast 231[may fluoresce violet]
CC(C)CC(NC(=O)OC(C)(C)C)c1cn([C@@H](CCCCNC(=O)OC(C)(C)C)C(=O)N2CCN(C(=O)OC(C)(C)C)CC2)nn1 (some centres not stated)	none (no result: AGP1 TOR yeast, CIT2 TOR yeast, RPL19A-GFP yeast, LAP4-GFP MLPCN, MEP2 TOR yeast)
CC(C)COc1cccc(C(=O)N(CC(=O)Nc2ccccc2C(F)(F)F)Cc2ccco2)c1	none
O=C(N/N=C/c1cccn1-c1ccc([N+](=O)[O-])cc1)C(O)c1ccccc1 (configuration not stated)	none
CN(Cc1cc2ccccc2[nH]c1=O)S(=O)(=O)c1ccccc1	none (no result: AGP1 TOR yeast)
CC(=O)Nc1ccc(C(=O)N/N=C/c2cc(Br)cc(Br)c2O)cc1	none
COc1ccc(N2CCN(S(=O)(=O)c3cccc(C(F)(F)F)c3)CC2)cc1	DSG3 Ab inh -25
O=C(Nc1cc(Cl)ccc1Cl)c1ccc(OC(=O)c2ccco2)cc1	DSG3 Ab inh 65
Cn1c(C(F)(F)F)nc2c(=O)oc3ccccc3c21	none
CCCNc1nc2c(c(=O)n(C)c(=O)n2C)n1Cc1ccc(F)cc1	none
CCCOc1ccc(-c2c(C(=O)N/N=C/C3CCCCC3)nnn2-c2nonc2N)cc1	AGP1 TOR yeast inconclusive, CIT2 TOR yeast inconclusive, RPL19A-GFP yeast 27[may fluoresce violet]
Cc1cc(C(=O)Nc2ccc3c(c2)OCCO3)ccc1[N+](=O)[O-]	none
O=C(O)c1ccc(CSc2nc3ccccc3[nH]2)cc1	none
COc1ccc(CCC(=O)NC2CCCc3ccccc32)cc1OC (configuration not stated)	AGP1 TOR yeast inconclusive, CIT2 TOR yeast inconclusive, RPL19A-GFP yeast 28[may fluoresce violet], MEP2 TOR yeast 236[may fluoresce violet]
N=C1C(c2nc(-c3ccc(Cl)cc3)cs2)=C(O)CN1NC(=O)c1ccc(O)cc1	none
CCOCCCN(C)C1CCN(C(=O)c2oc3ccccc3c2NC(=O)c2ccc(F)cc2)CC1	AGP1 TOR yeast inconclusive, CIT2 TOR yeast inconclusive, RPL19A-GFP yeast 16[may fluoresce violet]
NS(=O)(=O)c1ccc(N2N=C(c3ccc(Br)cc3)CC2c2ccc(F)cc2)cc1 (configuration not stated)	AGP1 TOR yeast inconclusive, CIT2 TOR yeast inconclusive, RPL19A-GFP yeast 37[may fluoresce violet]
CCCc1cc(=O)oc2cc(C)cc(OCC(=O)Nc3ccc(CN4CCOCC4)cc3)c12	AGP1 TOR yeast inconclusive, CIT2 TOR yeast inconclusive, RPL19A-GFP yeast 28[may fluoresce violet], MEP2 TOR yeast 271[may fluoresce violet]
O=C1c2ccccc2C(=O)N1CCCn1ccnc1	DSG3 Ab inh 91
CCNC(=O)C1CN(S(=O)(=O)c2ccccc2)CCN1S(=O)(=O)c1ccccc1 (configuration not stated)	none
N#CC1=C(N)Oc2cc(O)c(Cl)cc2C1c1cccnc1 (configuration not stated)	none
Cc1nc2ccc(Br)cn2c1C(=O)N/N=C\c1ccccc1Cl	MEP2 TOR yeast 247.8
CC(C)Cn1c(=O)c(C(=O)NCc2ccc3c(c2)OCO3)c(O)c2ccccc21	AGP1 TOR yeast inconclusive, CIT2 TOR yeast inconclusive, RPL19A-GFP yeast 29[may fluoresce violet], LAP4-GFP MLPCN inconclusive, MEP2 TOR yeast inconclusive
O=c1cc(N2CCN(c3ccccc3Cl)CC2)[nH]c(=O)n1Cc1ccc(F)cc1	none

Compound activity from PubChem.
